# This is a sample that favours compounds with a hit; in the whole collection about 1.6% have one here.
# gsp antag – qHTS for Antagonists of gsp, the Etiologic Mutation Responsible for Fibrous Dysplasia/McCune-Albright Syndrome: qHTS; gsp-mutant cells, cAMP HTRF, 30 min; Potency, µM (highest dose often 76.9 µM), for inactives: top-dose activity change, negative = inhibition, most hits filed as inhibitors; hit rate 0.4% among 340,000; calls by dose curve; cell line not stated here;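 note: intracellular cAMP measured with PDE inhibitor Ro 20-1724 present during compound exposure; % is set by controls: 0 for no effect and ±100 for the full control effect; nearly all actives have a fitted effect of over 65% in size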
#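 Cells, 2000/well, grown 16–24 h in DMEM 10% FBS with 0.5 mg/ml G418, then compounds plus […] (300 uM addition stock), 30 min at 37C. cAMP read by HTRF (cAMP-d2 and anti-cAMP antibody-K in lysis buffer) after 30 min RT.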
# 12-LOX inh – Primary qHTS assay for inhibitors of human arachidonate 12S-lipoxygenase (ALOX12): Round 2; hit rate 1.1% among 580,000; AID 1671190, 2021; purified 12hLO, xylenol orange hydroperoxide absorbance; Potency, µM (series often up to 108 µM), for the others: at the top dose activity change, negative = inhibition, usual class: inhibitors; Polyunsaturated fatty acid lipoxygenase ALOX12 (Homo sapiens), P18054; note: % is set by controls: 0 for no effect and ±100 for the full control effect
# Target sequence (P18054 whole entry, looked up): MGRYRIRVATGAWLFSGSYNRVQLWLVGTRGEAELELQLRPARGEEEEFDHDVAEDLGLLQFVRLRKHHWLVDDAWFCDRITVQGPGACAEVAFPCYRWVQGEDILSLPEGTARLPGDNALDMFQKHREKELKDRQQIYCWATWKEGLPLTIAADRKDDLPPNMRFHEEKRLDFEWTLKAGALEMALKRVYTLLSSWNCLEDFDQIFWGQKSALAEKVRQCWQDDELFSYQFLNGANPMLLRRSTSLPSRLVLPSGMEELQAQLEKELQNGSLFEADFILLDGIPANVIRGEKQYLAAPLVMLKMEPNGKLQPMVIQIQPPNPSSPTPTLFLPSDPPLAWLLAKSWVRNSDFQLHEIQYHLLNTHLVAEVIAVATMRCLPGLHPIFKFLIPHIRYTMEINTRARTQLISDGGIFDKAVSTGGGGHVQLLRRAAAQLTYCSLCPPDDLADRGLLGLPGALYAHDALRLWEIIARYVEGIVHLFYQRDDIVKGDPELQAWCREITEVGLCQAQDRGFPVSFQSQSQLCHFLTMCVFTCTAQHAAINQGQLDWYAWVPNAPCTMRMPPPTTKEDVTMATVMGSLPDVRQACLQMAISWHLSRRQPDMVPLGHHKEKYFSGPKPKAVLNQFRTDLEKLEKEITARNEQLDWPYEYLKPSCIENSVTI
#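 Purified human 12hLO (150 nM final) in 25 mM Hepes, 0.01% Triton X-100, pH 7.0 was preincubated 15 min at room temperature with compound. Then 40 uM arachidonic acid was added, 30 min. Hydroperoxide was read by Fe-XO absorbance ratio 573/405 nm.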
# gsp agonist – qHTS for Agonist of gsp, the Etiologic Mutation Responsible for Fibrous Dysplasia/McCune-Albright Syndrome: qHTS; AID 624287, 2012; hit rate 0.13% among 340,000; gsp mutant cells, cAMP HTRF, 30 min; Potency, µM (titrated, usually from 76.9 µM), for the others: top-dose activation (cAMP increase), most hits filed as activators; active = well fitted activation curve with a large enough effect; inconclusive = small, poorly fitted or top-dose-only effect, or another doubt; inactive = no such curve, though single readings can be large or run the other way; cell line not stated here;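 note: phosphodiesterase inhibitor Ro 20-1724 added with compounds to block cAMP breakdown; nearly all actives have a fitted effect of over 60% in size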
#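 Cells stably selected in G418 were plated at 2000/well, grown 16-24 hr, then given compounds in DMSO with the PDE inhibitor […] (300 uM solution added) for 30 min at 37C; cAMP was read by HTRF.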
# FUS yeast rescue – qHTS for Suppressors of FUS Proteinopathy: Primary screen using FUS-linked yeast assay | hit rate 0.24% among 390,000 | AID 1347120, 2019 | S. cerevisiae FUS-expressing, growth rescue, OD600, 24 h | Potency, µM (top dose mostly 76.6 µM), usual class: activators;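 note: plate controls were DMSO vehicle for no effect and reference control for full effect; nearly all actives have a fitted effect of over 55% in size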
#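 S. cerevisiae expressing FUS from galactose induction served as the toxicity model. Growth after 24hr at 30C, read as absorbance at 600 nm, indicates suppression of toxicity; compounds dosed at several concentrations.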
# Mito fusion act – qHTS Assay for Small Molecule Inhibitors of Mitochondrial Division or Activators of Mitochondrial Fusion; AID 485298, 2010; hit rate 0.23% among 320,000; Potency, µM (doses to about 46.1 µM), for inactives: top-dose growth rescue (activation), hits mostly activators; S. cerevisiae fusion-defective mutant growth rescue, CellTiterGlo 48 h; note: % of control where 0% means no effect; nearly all actives have a fitted effect of over 45% in size
#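 Growth-rescue viability read-out: after 48 h at the non-permissive 37C in glycerol/ethanol YPEG, yeast mitochondrial fusion mutants are measured by CellTiterGlo luminescence; compounds (23 nl pinned per well) restoring growth score as division inhibitors or fusion activators.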
# An asterisk follows results filed as active; i = inactive; ? = inconclusive; · = no result given; ! = not confirmed by another sample; [ ] = another dose, or the depositor's remark. Unless noted, calls come from the whole dose curve; as a rule, active = well fitted curve in the direction sought with a large enough effect; inconclusive = small, poorly fitted or top-dose-only effect, or another doubt; inactive = no such curve, though single readings can be large; an effect the other way counts as inactive or inconclusive. Potency is the fitted concentration of half-maximal effect.
SMILES,gsp antag,12-LOX inh,gsp agonist,FUS yeast rescue,Mito fusion act
CCc1cccc2c(C3=CCN(C(=O)C(C)(C)C)CC3)c[nH]c12,·,-7.1%,·,·,·
CCN(CC)C(=S)Sc1ccc([N+](=O)[O-])cc1,·,5.62µM*,·,·,·
Brc1ccc(-c2noc(CCc3nc4ccccc4[nH]3)n2)cc1,·,2.0%,·,·,·
CC(C)c1ccccc1OCCNC(=S)NC(=O)c1cccnc1,7.8%,39.8µM*,-6.2%[15.4 µM],i,4.6%
O=C(Nc1ccc(Br)cc1)C(Nc1ccccc1)c1ccccc1F (configuration not stated),·,-8.1%,·,·,·
Cc1cc(N2CCOCC2)nc2ccc(NC(=O)CCC(=O)N3CCN(c4cccc(C(F)(F)F)c4)CC3)cc12,39.8µM*,-17.9%,3.2%,i,7.3%
O=c1cc(CN2CCN(Cc3ccc(F)cc3)C(CCO)C2)[nH]c2ccccc12 (configuration not stated),-0.1%,35.5µM*,-28.0%,i,-0.6%
CC(C)(C)c1nc(CN2CCN(C(=O)N3CCCCC3)CC2)no1,·,29.6%,·,·,·
FC(F)(F)c1cccc(N/N=C/c2ccc(Br)cc2)c1,·,0.794µM*,·,·,·
COc1ccc(C(=O)N[C@@H]2CCC[C@@H]2C(=O)NCCCN(C)C)cn1,·,19.1%,·,·,·
CNNCc1ccc(C(=O)NC(C)C)cc1,-10.5%,12.2µM*!,·,i,·
Cn1c(Oc2ccc(Cl)cc2)c(C=O)c2ccccc21,-3.6%,0.0%,9.4%,i,2.7%
CCCCCCn1nc(C(=O)Nc2cccc(S(=O)(=O)N3CCOCC3)c2)c2ccccc2c1=O,·,33.3%,·,·,·
N#CC(C#N)=Cc1ccc(-c2ccc(S(=O)(=O)N=C(N)N)cc2)o1,1.5%,25.1µM*,-7.0%,·,-0.8%
O=C(OCC(=O)N1CCCC1)c1ccc(S(=O)(=O)Nc2ccccc2)cc1,11.2µM*,-6.1%,-71.5%,i,3.9%
COc1ccc(-n2ncc(C(=O)NCc3ccccc3)c2C2CCN(C(=O)OC(C)(C)C)CC2)cc1,·,-19.9%,·,?,·
CCOC(=O)C(=NC(C)CC)NNc1cccc(C(F)(F)F)c1 (configuration not stated),-4.2%,?,-40.6%,i,-4.3%
CC(Sc1ccccn1)C(=O)Nc1ccc(C(F)(F)F)cc1 (configuration not stated),·,-7.5%,·,·,·
CCSc1n[nH]c(=S)s1,3.3%,44.7µM*,-17.1%,i,1.6%
O=C(NC(=S)NCc1ccncc1)c1ccccc1,6.8%,-6.9%,6.0%,i,1.3%
COc1ccc(-c2nn(-c3ccccc3)cc2/C=C/C(=O)N(C)CC(=O)Nc2cccc(F)c2)cc1OC,-34.8%,-64.8%,-35.4%,?,·
Cc1ccc(OCc2ccc(-c3nc(C#N)c(NCCCN(C)C)o3)o2)cc1,·,46.0%,·,·,·
C/C(=C\C=C\c1ccco1)C(=O)c1ccc(Br)cc1,·,2µM*,·,·,·
CN1CC(=O)N(C2CCNCC2)Cc2c(NCCc3cccc(F)c3)ncnc21,·,17.8µM*,·,·,·
CC(=O)N1CCN(c2nc(-c3ccco3)c3c(c2C#N)CC(C)(C)SC3)CC1,?,35.5µM*!,6.3%,?,7.8%
SMILES,gsp antag,12-LOX inh,gsp agonist,FUS yeast rescue,Mito fusion act
CN(C)C(=S)Nc1ccc([N+](=O)[O-])cc1,8.7%,-29.7%,-15.9%,·,-0.6%
CC1=C(C)C(c2cn(C)c3ccccc23)N(Cc2ccccc2)C1=O (configuration not stated),·,-14.8%,·,·,·
CC1CCN(C(=O)C(=O)N2CCN(c3nc(-c4ccco4)c4c(c3C#N)CCC4)CC2)CC1,·,34.7%,·,·,·
O=[N+]([O-])c1ccc2nc(SCc3ccccc3Cl)sc2c1,25.1µM*,·,-12.0%,i,0.6%
C=CCc1cccc(CNc2cnc3ccccc3c2)c1O,-23.5%,7.94µM*,-53.9%,i,0.4%
COC(=O)[C@]12C[C@H](CC(=O)N3CCN(C(=O)C4CC4)CC3)C(=O)N(Cc3ccc(Cl)cc3Cl)C1=C[C@H](C1CCCC1)O[C@@H]2C,·,·,·,31.6µM*,·
COc1ccc(C(=O)N2CCC[C@H]2c2nc(-c3ccc(OC)c(OC)c3)no2)cc1OC,·,4.8%,·,·,·
COc1ccc(Br)c2oc(S)cc(=O)c12,?,6.31µM*,-5.5%,i,14.5%
Cc1csc(NC(=O)c2ccc3ccccc3n2)n1,-12.1%,14.1µM*,-9.7%[15.4 µM],i,5.8%
O=C(O)c1cccc(NC(=S)N/N=C/c2ccccc2OCc2cccc(Br)c2)c1,-27.1%,28.2µM*,-3.7%,·,-4.4%
Cn1c(=O)n(C)c2cc(Sc3ccccc3Cl)c(NC(=O)C3CC3)cc21,·,-1.2%,·,·,·
O=C1c2ccccc2C(=O)c2c(/C=C/N3CCCCC3)ccnc21,-4.6%,-39.5%,8.91µM*,·,·
S=C(NCCc1ccccc1)Nc1ccc(Br)cc1,-8.6%,35.5µM*,17.5%,·,?
CCOC(=O)c1sc(=S)n(-c2ccc(C)cc2)c1N,-3.9%,?,?,i,-4.5%
CCN(C(=O)C(C)OC(=O)c1cc(=O)c2ccccc2o1)c1ccccc1 (configuration not stated),·,-29.5%,·,·,·
CC1CCC(Nc2ccc3cc(S(=O)(=O)N4CCCC4)ccc3n2)CC1 (configuration not stated),·,8.91µM*,·,·,·
CC(=O)c1c(C)[nH]c(C(=O)OCc2csc(CC(=O)Nc3ccccc3C)n2)c1C,25.1µM*,150.1%,?,i,·
Cc1sc2nc(C3CC3)nc(N3CCN(C(=O)c4ccc(F)cc4)CC3)c2c1C,?,1.4%,41.5%,i,-3.8%
CCOC(=O)c1ccc(N2C(=O)c3cccc4c(C(=O)O)ccc(c34)C2=O)cc1,-3.8%,15.8µM*,?,i,-1.5%
CC(=O)c1c(C)oc2c(Br)cc(NS(=O)(=O)c3ccc(Cl)c(C)c3)cc12,·,6.0%,·,·,·
CCCC(=O)N1Cc2ccccc2CC2(CCN(Cc3ccc(C(F)(F)F)nc3)CC2)C1,·,2.6%[6.33 µM],·,·,·
Cn1cnc2c1c(=O)n(CCCSCc1c(F)cccc1Cl)c(=O)n2C,·,13.9%,·,·,·
CC(C)OCCCn1c(=S)[nH]c2ncccc2c1=O,-1.2%,-23.8%,7.3%[15.4 µM],i,-2.0%
COc1ccc(N2C(=O)C(Cl)=C(Oc3cccc(OC)c3)C2=O)cc1,28.2µM*,·,-3.3%[15.4 µM],i,0.0%
S=c1[nH]nc(-c2ccncc2)n1/N=C/C=C/c1ccco1,-29.1%,?,?,i,-2.1%
CC(=O)CCc1c(C)nc2c(Cl)cccc2c1Cl,·,-25.3%,·,·,·
N#Cc1ccccc1N=Cc1ccccc1Cl,·,-4.7%,·,·,·
Cc1ccc(C(=O)O)cc1NC(=S)NC(=O)c1ccc(-c2ccccc2)cc1,-14.0%,8.91µM*,-36.4%,i,4.7%

# Bioassay records as filed in PubChem.
